# Measurements published in the supplement of paper PMC8728848.
# This is one part of a sample in which the strongest signals are shown more often than they occur.
# Assays:
# Experiment in all cases: glycan array binding signal (z-score within array); higher = stronger binding
# Conditions in all cases: glycan notation: IUPAC condensed, linker removed
# [1] = system: GalNAc(a1-3)GalNAc(b1-3)Gal(a1-4)Gal(b1-4)Glc
# Procedure, shortened: (§1)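 The binding signal is a Z-score computed within each array and averaged over linkers. Arrays of the same protein sequence at different concentrations or buffers were also averaged together. Data originate from 3228 arrays in the Consortium for Functional Glycomics database, kept only where the protein sequence was available.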
# [2] = system: GalNAc(b1-3)Gal(a1-4)Gal(b1-4)GlcNAc
# Procedure, shortened: as §1
# GalNAc(b1-4)Gal(b1-4)Glc = system: GalNAc(b1-4)Gal(b1-4)Glc
# Procedure, shortened: as §1
# [3] = system: GalNAc(b1-4)GlcNAc(b1-2)Man(a1-3)[GalNAc(b1-4)GlcNAc(b1-2)Man(a1-6)]Man(b1-4)GlcNAc(b1-4)GlcNAc
# Procedure, shortened: as §1
# GalNAc(a1-3)Gal = system: GalNAc(a1-3)Gal
# Procedure, shortened: as §1
# GalNAc(b1-3)GlcNAc = system: GalNAc(b1-3)GlcNAc
# Procedure, shortened: as §1
# GalNAc(b1-6)GalNAc = system: GalNAc(b1-6)GalNAc
# Procedure, shortened: as §1
# [4] = system: GalNAc(b1-3)Gal(a1-6)Gal(b1-4)Glc
# Procedure, shortened: as §1
# GalNAc(b1-3)GalNAc = system: GalNAc(b1-3)GalNAc
# Procedure, shortened: as §1
# [5] = system: GalNAc(b1-4)GlcNAc(b1-3)GalNAc(b1-4)GlcNAc
# Procedure, shortened: as §1
substance,measurement,setting,value
"SiiE (Salmonella typhimurium), A0A0H3NVH0",glycan array binding signal (z-score),[1],-1.13
AgI/IIC123-GFP (Streptococcus mutans),glycan array binding signal (z-score),[2],1.61
same,glycan array binding signal (z-score),GalNAc(b1-4)Gal(b1-4)Glc,-0.438
same,glycan array binding signal (z-score),[3],-0.272
AgI/II Vhelical-GFP (Streptococcus mutans),glycan array binding signal (z-score),GalNAc(a1-3)Gal,-0.061
same,glycan array binding signal (z-score),GalNAc(b1-3)GlcNAc,-0.152
Actinohivin (Actinomycete K97),glycan array binding signal (z-score),GalNAc(a1-3)Gal,-0.192
same,glycan array binding signal (z-score),GalNAc(b1-6)GalNAc,-0.188
"BambL (Burhholderia ambifaria), Q0B4G1",glycan array binding signal (z-score),[4],-0.314
same,glycan array binding signal (z-score),GalNAc(b1-4)Gal(b1-4)Glc,-0.316
LcI (Legionella pneumophila),glycan array binding signal (z-score),GalNAc(b1-3)GalNAc,-0.554
same,glycan array binding signal (z-score),[5],-0.365
Epa22,glycan array binding signal (z-score),[4],-0.822
